Most compounds without a hit are left out; they make up all but 4.1% or so of the library.
BoNT F protease: BoNT/F light chain protease inhibitors, primary screen, biochemical, flow cytometry, MLPCN library; Botulinum neurotoxin type F light chain protease (Clostridium botulinum); Multiplex microsphere protease cleavage assay; inhibition, % at 10 µM; 360,000 compounds, 0.22% hits; AID 588497, 2011; in the data active means inhibition above about 35%, passing the limit was not always enough; inconclusive means no clear call, values can overlap the other calls; further: plate controls were buffer without enzyme for full effect and enzyme alone for no effect
Anthrax LF prot: Bacillus anthracis LF protease inhibitors, primary screen, biochemical, multiplex microsphere, MLPCN library; Lethal factor (Bacillus anthracis), P15917; multiplex microsphere protease cleavage assay; inhibition, % at 10 µM; 360,000 compounds, 0.12% hits; AID 588501, 2011; further: plate controls were buffer without enzyme for full effect and enzyme alone for no effect
Target sequence (P15917 whole entry, looked up): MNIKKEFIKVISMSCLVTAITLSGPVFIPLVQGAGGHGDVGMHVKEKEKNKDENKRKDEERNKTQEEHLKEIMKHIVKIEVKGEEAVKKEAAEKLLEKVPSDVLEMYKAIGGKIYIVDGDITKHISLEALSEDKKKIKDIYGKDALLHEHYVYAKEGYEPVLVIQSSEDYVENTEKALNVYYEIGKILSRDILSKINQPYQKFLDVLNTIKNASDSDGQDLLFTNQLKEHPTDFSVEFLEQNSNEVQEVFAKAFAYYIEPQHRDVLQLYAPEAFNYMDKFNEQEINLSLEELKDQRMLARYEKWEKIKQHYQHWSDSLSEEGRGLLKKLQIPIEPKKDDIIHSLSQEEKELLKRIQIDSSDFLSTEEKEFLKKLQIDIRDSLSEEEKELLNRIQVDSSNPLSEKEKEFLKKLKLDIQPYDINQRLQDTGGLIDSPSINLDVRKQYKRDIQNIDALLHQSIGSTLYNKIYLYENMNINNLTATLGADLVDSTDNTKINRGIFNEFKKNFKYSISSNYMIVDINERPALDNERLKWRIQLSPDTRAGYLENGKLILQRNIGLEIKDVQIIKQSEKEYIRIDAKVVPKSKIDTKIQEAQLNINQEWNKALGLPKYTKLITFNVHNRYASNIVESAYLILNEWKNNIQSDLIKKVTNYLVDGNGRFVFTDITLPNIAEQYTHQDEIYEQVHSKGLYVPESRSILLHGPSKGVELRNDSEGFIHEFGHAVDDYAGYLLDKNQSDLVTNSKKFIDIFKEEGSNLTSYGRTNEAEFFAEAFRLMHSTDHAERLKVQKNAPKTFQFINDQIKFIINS
BoNT-A LC inh2: BoNT/A light chain protease inhibitors, primary screen, biochemical, flow cytometry, MLPCN library. multiplex microsphere protease substrate cleavage. inhibition, % at 10 µM. 360,000 compounds, 0.17% hits; further: plate controls were buffer without enzyme for full effect and enzyme alone for no effect
DUSP3 inh: VHR1 phosphatase inhibitors, primary screen, biochemical, absorbance, uHTS; AID 1654, 2009; inhibition, % at 13.3 µM; Dual specificity protein phosphatase 3 (Homo sapiens), P51452; recombinant VHR phosphatase, pNPP absorbance; 290,000 compounds, 0.52% hits; in the data active means inhibition above about 50%
Autofluor counter: flagged as autofluorescent in microsphere protease counterscreen; AID 624483; fluorescence intensity (no concentration beside the values); compound autofluorescence counterscreen, microsphere flow cytometry; hits give high values; 360,000 compounds, 3.1% hits; in the data active means fluorescence intensity above about 16000; inconclusive means no clear call, values can overlap the other calls
MazEF act: activators of E. coli MazEF toxin-antitoxin RNase, primary screen, biochemical, fluorescence, uHTS | FAM/BHQ RNA-DNA oligo cleavage fluorescence, 5 h | activation, % at 20 µM | 350,000 compounds, 0.32% hits | AID 504720, 2011; in the data active means activation above about 50%
The depositor's hits bear a star; ? = inconclusive; . = not tested or not shown; + = active, no number. Unless noted, no stated cut-off is given here; in the data, active means inhibition above about 30%; inconclusive means no clear call, values can overlap the other calls; inactive means below that.

SMILES	BoNT F protease	Anthrax LF prot	BoNT-A LC inh2	DUSP3 inh	Autofluor counter	MazEF act
C=CCN1C(=O)CSc2ccc(C(=O)N3CCC4(CC3)OCCO4)cc21	-8	-3	-5	13	17917*	4
CCOc1cc2c(C#N)c(N3CCCC3)nc(N)c2c(N)n1	1	6	1	.	4145	8
CCC(=O)Oc1ccc2c(c1)O/C(=C\c1ccco1)C2=O	.	.	.	-3	.	691*
CCOC(=O)C1(Cc2cccc(OC)c2)CCCN(C(=O)c2cc(C)on2)C1 (configuration not stated)	2	-2	4	-29	5222	0
O=C(Cn1nnc(-c2ccc(S(=O)(=O)N3CCCC3)cc2)n1)NCC1CCCO1 (configuration not stated)	-3	1	-1	8	22963*	-4
CC(=O)NC12CC3CC(C1)CC(C(=O)N(C)CC(=O)Nc1cccc(F)c1)(C3)C2	7	4	0	.	3865	0
O=C1[C@H]2CCC=C[C@H]2[C@H](c2cccc(Br)c2)N1Cc1ccccc1	-11	-1	0	.	2919	0
O=C(c1ccc(Cl)cc1)N1CCC(c2nc(-c3cccs3)no2)CC1	-6	-1	-5	39	23989*	3
COc1ccc(N2CS(=O)(=O)/C(=C/N(C)C)C2=O)cc1	0	-3	0	-11	20727*	-5
Cn1c(/C=C/c2ccccc2)nc2ccccc21	3	-2	0	-5	4364	0
Cc1ccc(CN=C(N)Nc2nc(C)cc(C)n2)cc1	-1	-5	0	57*	4454	8
Nc1cc(S(=O)(=O)N2CCOCC2)ccc1Oc1cccc(Br)c1	14	-1	7	.	3490	-5
CCc1c(C(=O)Nc2ccncc2)csc1C	-2	-7	-1	-6	23043*	-2
Cn1cc(C(=O)N2CCC3(CC2)OCCO3)c2c3ccccc3n(C)c2c1=O	-1	-4	-1	8	23087*	-3
c1ccc(Nc2c3c(nc4ncnn24)CCC3)cc1	4	3	0	30	10506	2
CCCCNC(=S)Nc1ccc(OC)nc1	-1	0	0	13	4439	-39
O=C(Cn1cc(COc2ccc(Cl)c(Cl)c2)nn1)NS(=O)(=O)c1ccccc1OC(F)(F)F	-3	-2	-1	.	2821	.
C#CCOc1ccc(/C=C2/C(=O)N(c3cccc(C(=O)O)c3)N=C2C)cc1OC	35*	2	0	8	3037	9
CN(Cc1ccccc1)C(=O)c1cccc(NC(=O)Cc2ccc(NC(=O)C3CCN(C(=O)C4CC4)CC3)cc2)c1	-3	-5	0	.	3561	1
Cc1ccc(C)c(N2CN(Cc3ccco3)CNC2=S)c1	15	-6	1	13	7465	-9
CCCN(CCC)S(=O)(=O)c1ccc(NS(C)(=O)=O)cc1	-6	-2	0	-1	3144	1
COC(=O)/C(C#N)=C/c1c(-c2ccccc2)nc2n1CCS2	7	-15	-1	13	6301	6
Nc1ncnc2c1ncn2[C@@H]1O[C@H](C(=O)Nc2cc(C(F)(F)F)cc(C(F)(F)F)c2)[C@@H](O)[C@H]1O	0	-1	-1	.	5726	.
O=C(c1ccc2c(c1)[nH]c(=S)n1c3ccccc3nc21)N1CCN(c2ncccn2)CC1	-13	-2	0	13	4444	91*
O=C1CC(N2CCC(c3nc4ccccc4o3)CC2)C(=O)N1c1cc(Cl)cc(Cl)c1 (configuration not stated)	-1	-1	1	12	22844*	2
SMILES	BoNT F protease	Anthrax LF prot	BoNT-A LC inh2	DUSP3 inh	Autofluor counter	MazEF act
O=C(c1cccnc1)N1CCN(S(=O)(=O)c2ccc3ccccc3c2)CC1	1	-7	0	8	16645*	-1
COc1ccc(Cl)cc1S(=O)(=O)N1CCN(C(=O)c2n[nH]c(=O)c3ccccc23)CC1	-3	-2	0	.	4090	9
CCCS(=O)(=O)NC(=O)C1(C)CCN(C(=O)c2c(-c3ccccc3)noc2C)C1 (configuration not stated)	-1	-4	0	.	3447	.
Nc1ccn([C@@H]2O[C@H](CN=C3NS(=O)(=O)c4ccccc43)[C@@H](O)[C@H]2O)c(=O)n1	2	2	0	.	3607	3
Cc1cccc(OCC(=O)NCCNC(=O)c2ccco2)c1	1	1	1	23	5693	3
COC(=O)c1cnn2c3c(c(C)nc12)CCCC3	5	-2	0	-11	10764	0
CCCCNCCOCCSc1ccc(Cl)cc1	-9	-3	-1	32	21188*	11
COc1ccccc1NC(=O)N1CCN(c2ccnc3cc(Cl)ccc23)CC1	-4	-7	0	21	4787	2
COc1ccc(NC(=O)CN2CCN(Cc3ccc4c(c3)OCO4)CC2)cc1OC	3	5	1	15	4587	8
C#Cc1ccc(CN2CCCC(C(=O)Nc3ccccc3Oc3cccnc3)C2)cc1 (configuration not stated)	0	-2	0	56*	6367	5
CCCCOC(=O)c1cc(=O)[nH]c2ccccc12	2	-3	2	2	22271*	0
CC1(C)N=C(c2ccc(Cl)cc2)C(=O)N1	-4	-2	0	15	23886*	2
CC(C(=O)N1CCOCC1)c1ccccc1 (configuration not stated)	-3	-1	0	.	3035	-3
Cc1c(C(=O)O)oc2ccc(S(=O)(=O)N3CCCC3)cc12	-3	2	0	-2	6504	-1
O=C(CSc1nc2ccccc2c(=O)n1Cc1ccco1)N1CCCCCC1	-4	-12	?	22	21631*	0
CC(=O)OCc1c(C(F)(F)F)nn(C)c1Oc1ccccc1	-5	1	-3	-7	17428*	1
COc1ccc(C(=O)c2ccc(Br)cc2)cc1	2	0	2	12	20227*	4
CC[C@]12c3[nH]c4ccc(OC)cc4c3CCN1C(=O)C(CC(=O)NCc1ccco1)C[C@@H]2C(=O)N1CCN(C(=O)c2ccco2)CC1 (some centres not stated)	1	-2	0	.	3748	2
COc1cccc(OC)c1OCC(O)CN1CCN(c2ccccc2)CC1 (configuration not stated)	-12	-1	0	19	4394	0
CCC1(c2ccccc2)NC(=O)N(CC(=O)Nc2cc(S(=O)(=O)N3CCCCCC3)ccc2OC)C1=O (configuration not stated)	.	.	.	.	.	-4
O=C(COC(=O)COc1ccccc1F)Nc1ccc2c(c1)OCO2	12	-10	0	.	3598	4
COC(=O)c1cc(OC)c(OC)cc1NC(=S)N1CCC(C(N)=O)CC1	-6	-3	-4	-8	17588*	-6
COc1ccc(C)cc1NC(=O)c1ccc2c(c1)OCO2	2	0	2	20	21822*	-2
O=C(NCc1ccco1)c1cc(-c2cccs2)nc2ccccc12	-2	0	-1	7	2339	+

Source: PubChem BioAssay
